Hits are enriched below; roughly 13% of the tested compounds scored in any of these assays.
Pf growth 48h: inhibits P. falciparum growth in the first generation, 48 h; P. falciparum luciferase growth in erythrocytes, 48 h; Potency, µM (titrated, usually from 28.7 µM), without a hit: at the top dose activity change, negative = inhibition, most hits filed as inhibitors; 5.9% of 310,000 active; note: potency is the fitted concentration of half-maximal effect
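Erythrocytes infected with P. falciparum carrying an integrated firefly luciferase reporter (2% hematocrit, 0.1% parasitemia final) were exposed to compounds in RPMI 1640 with 0.5% Albumax at 37 C, 5% CO2. Growth inhibition was scored as reduced luminescence.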
Pf growth 96h: inhibits malaria parasite growth, 96 h; AID 504834; 6.9% of 320,000 active; P. falciparum luciferase reporter growth, 96 h; Potency, µM (highest dose often 28.7 µM), inactives show at the highest dose activity change, negative = inhibition, most hits filed as inhibitors; note: potency is the fitted concentration of half-maximal effect
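Delayed-death screen, second-generation endpoint: infected erythrocytes, 2% hematocrit, 0.05% parasitemia final; 96 hours at 37 C, 5% CO2; luciferase detection reagent; luminescence decrease equals reduced growth.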
HCV inh: HCV inhibition; Huh7.5.1 HCVcc-Cre infection, luciferase reporter, 44 h; Potency, µM (doses to about 41.8 µM), for inactives: at the top dose activity change, negative = inhibition, usual class: inhibitors; 3.4% of 340,000 active; note: potency is the fitted concentration of half-maximal effect
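Luciferase read-out (15 sec integration) after a 15 min room-temperature substrate step quantifies HCVcc-Cre infection. Cells, 1,000 per well, had compound added 4 h post-plating, then virus at ~0.5 moi, and were cultured 44 h.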
HCMV antiviral: human cytomegalovirus inhibition. activity change, negative = inhibition, % at 57.5 µM. 4.5% of 410,000 active. HFF cells, HCMV-luciferase reporter, 72 h; hits give low values. AID 1259415; in the data active = activity change below about -60%; inconclusive = no clear call, values can overlap the other calls; inactive = above about -39%
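Cell-based, HFFs, 1000 cells/well, 16 h 37C; cpds in DMSO + HCMV-luc, MOI 1 PFU/cell; 72 h 37C; OneGlo luminescence after 5 min RT; norm. to buffer vs Salinomycin 10uM.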
An asterisk follows results filed as active; ? = inconclusive; / = no result shown; [ ] = another dose, or the depositor's remark. Unless noted, calls come from the whole dose curve; as a rule, active = well fitted inhibition curve with a large enough effect; inconclusive = small, poorly fitted or top-dose-only effect, or another doubt; inactive = no such curve, though single readings can be large or run the other way. % is set by controls: 0 for no effect and ±100 for the full control effect.

SMILES | Pf growth 48h | Pf growth 96h | HCV inh | HCMV antiviral
CCOC(=O)c1ccc(NC(=S)N2CCSC2c2ccc(Br)cc2)cc1 (configuration not stated) | -17.8% | -20.8% | ? | -61.4*
CCC(C)[C@H](N)c1cn([C@@H](CCCCN)C(=O)N2CCNCC2)nn1 (some centres not stated) | 43.2% | 60.0% | 0.8% | -13.8
CCOc1c2ccc(C(=O)NCC34CC5CC(CC(C5)C3)C4)cc2nn1CC | -33.1% | ? | -12.6% | 5.1
CC1=C(C(=O)Nc2ccc(Cl)cc2)C(c2cccs2)n2nc(SCc3cccc(Cl)c3)nc2N1 (configuration not stated) | / | / | / | 1.4
Cn1nc(-c2ccc(C(=O)Nc3ccc(OC(F)(F)F)cc3)cc2)c2ccccc2c1=O | / | / | / | -32.8
Cc1ccc(C(=O)N2N=C(c3cccc(NS(C)(=O)=O)c3)CC2c2cccs2)cc1 (configuration not stated) | 18.6%[0.00184 µM] | ? | ? | -60.0*
COc1ccc(Nc2nc(C)nc(N)c2S(=O)(=O)c2ccccc2)cc1 | / | / | / | 5.1
CCn1ccc2cc(S(=O)(=O)N3CCC(C(=O)NCCc4ccc(SC)cc4)CC3)ccc21 | / | / | / | 13.1
CCCCCCCC(=O)N/N=C(\C)c1ccc(O)cc1O | -7.2% | -23.1% | -23.6% | -69.9*
COc1ccc(CNC(=O)c2nn(-c3ccccc3C)nc2CO)cc1 | / | / | / | 33.2
O=C(CNC(=O)c1[nH]cnc1C(=O)NC(c1ccccc1)c1ccccc1)OCc1ccccc1 | ? | 1.85µM* | 9.8% | -4.9
OCC(Cc1ccccc1)NCc1ccccc1C(F)(F)F (configuration not stated) | -6.4% | 33.4% | 5.6% | 10.4
O=C(COCc1cc(-c2ccco2)on1)Nc1cccc(Cl)c1Cl | / | / | / | 0.0
COc1ccc(-c2ccc(NS(=O)(=O)c3ccc(NC(C)=O)cc3)cc2)nn1 | / | / | / | 22.9
O=C(NCCCN1CCOCC1)NC12CC3CC(CC(C3)C1)C2 | 1.8% | -7.5% | 22.0% | -23.6
O=C(Nc1ccc(N2CCOCC2)nc1)c1ccc(C(F)(F)F)cc1 | -12.8% | ? | 7.08µM* | -68.2*
CN1CCN(C(=O)Cn2c(-c3cccs3)cc3ccccc32)CC1 | / | / | / | -14.8
CC(=O)N1c2ccc(S(=O)(=O)NCCc3cccc(C)c3)cc2CC1C (configuration not stated) | / | / | / | -13.2
COc1ccc(NC(=O)Cn2c(SCc3ccc(C)cc3)nc3cccnc32)c(OC)c1 | / | / | / | 48.7
CC1(C)C[C@@]2(C)CCC3=CC(=O)C=C[C@@]32O1 | / | / | / | -25.7
CC[n+]1cc(-c2ccccc2)nc(N2CCOCC2)n1 | 2.33µM* | -15.3% | -16.2% | 45.2
COc1cc(-c2cc(C(=O)Nc3ccc(N4CCOCC4)cc3)c3ccccc3n2)cc(OC)c1OC | 10.4µM* | 5.86µM* | ? | 0.0
CC(=NNC(=O)c1ccncc1)c1ccccc1O | / | / | 4.47µM* | -98.4*
CCOc1ccc(NC(=O)Nc2cc(OCC(F)(F)F)cc(OCC(F)(F)F)c2)cc1 | 0.828µM* | 1.85µM* | ? | -13.5
CC(C)(C)c1nc(N2CCN(C(=O)c3ccco3)CC2)c2nnn(Cc3ccccc3Cl)c2n1 | 1.65µM* | / | ? | -1.7
SMILES | Pf growth 48h | Pf growth 96h | HCV inh | HCMV antiviral
CCCn1nc2cc(C(=O)NC3CCc4ccccc43)ccc2c1OCC (configuration not stated) | 11.7µM* | ? | ? | 14.0
CCCCNc1ncnc2c1cnn2-c1ccccc1 | 116.8% | 11.7µM* | ? | 104.4
COc1ccccc1N1CCN(C(c2ccc(N(C)C)cc2)c2nnnn2CCc2ccccc2)CC1 (configuration not stated) | 9.28µM* | ? | 15.9% | 33.7
COc1ccc(CNC(=O)c2cc(Nc3ccc(OC)cc3OC)nc3ccccc23)cc1 | / | / | / | 11.8
COC(=O)c1c(NC(=O)CCC(=O)O)sc2c1CCCCC2 | -0.9% | 27.1% | 1.1% | ?
Nc1n[nH]c(-c2ccc(Br)cc2)c1Cl | 42.1% | 36.7% | -8.8% | -108.6*
CN(C)c1ccc(CNC(=O)C2CCCN(S(=O)(=O)c3ccc4c(c3)oc(=O)n4C)C2)cc1 (configuration not stated) | / | / | / | -105.4*
COc1ccc(C2C(C(=O)c3ccccc3)=C(C)Nc3nc4ccccc4n32)cc1OC (configuration not stated) | -21.0% | 3.29µM* | -9.5%[8.37 µM] | 36.1
CCOC(=O)c1cnc(SCC(=O)Nc2ccc(N3CCOCC3)c(Cl)c2)nc1N | -14.0% | -14.1% | 0.6% | 32.7
COCCCNC(=O)c1nn(-c2ccc(C)cc2)c(=O)n(C)c1=O | / | / | / | -3.9
COc1ccc(NC(=O)CCCCn2c(=O)[nH]c3ccccc3c2=O)cc1 | ? | 2.4% | -24.7% | 55.1
Cc1[nH]c2ccccc2c1C(=O)CNc1nccs1 | -27.3% | ? | 22.4µM* | 25.8
Cn1c(N/N=C/c2c[nH]c3ccccc23)nc2ccccc21 | 7.38µM* | 1.65µM* | ? | -26.6
CCOc1cnn(-c2cc(Oc3ccc(C)cc3)ncn2)c(=O)c1Cl | / | ? | -5.8% | 1.0
COc1cc2cc(CNc3ccc(C)cc3)c(=O)n(CC(=O)Nc3ccc(F)cc3F)c2cc1OC | / | / | / | 32.6
CCOC(=O)C(C(C)=O)c1c(Br)c(O)c(O)c2c(C(=O)c3ccc(C)cc3)coc12 (configuration not stated) | / | / | / | -96.1*
N#Cc1c(Cl)nc(N/N=C/c2ccccc2)c(Cl)c1Cl | 7.4% | 5.22µM* | 20.2% | -3.2
CC(=O)N1CCN(c2ccc(NCc3cccc(C)c3)cc2)CC1 | 39.3% | 66.9% | / | -76.7*
CCN(Cc1ccccc1)C(=O)Nc1c(Cl)cccc1Cl | / | / | / | 32.8
COc1ccc2cc(-c3nc4ccc(C(=O)O)cc4[nH]3)c(=O)oc2c1 | / | / | / | -16.4
COc1cccc(/C=C/c2nc(C#N)c(N3CCC(C(N)=O)CC3)o2)c1 | / | / | / | -1.6
CCCCCCCCCCCC(CC1OC(=O)C1CCCCCC)OC(=O)C(CC(C)C)NC=O (configuration not stated) | 1.07µM* | 1.51µM* | / | /
COC(=O)c1ccccc1NC(=O)CN1C(=O)COc2ccc(Cl)cc21 | / | / | / | -2.5
Cc1ccc(-c2nn3c(C)nnc3c3ccccc23)cc1S(=O)(=O)NCCO | -18.4% | 26.8% | ? | 125.9
CC1CC(NC(=O)Cc2ccc(Br)cc2)CC(C)(C)C1 (configuration not stated) | 11.7µM* | ? | 4.2% | -19.0
SMILES | Pf growth 48h | Pf growth 96h | HCV inh | HCMV antiviral
N#CC(c1ccccc1O)N1N=C(c2ccccc2)CC1c1ccccc1 (configuration not stated) | 20.9% | 26.3% | ? | -60.7*
CCN(CC)CCN(C(=O)C1=COCCO1)c1nc2cc(C)cc(C)c2s1 | ? | -12.1% | ? | -20.9
O=C(NCc1ccncc1)c1ccc(Cl)c(S(=O)(=O)N2CCOCC2)c1 | ? | -23.6% | 1.8% | -24.2
COc1ccccc1N/N=C/c1ccc2c(c1)OCO2 | 5.7% | 49.9% | 1.9% | -70.5*
O=C(NCc1ccco1)c1ccc2c(c1)N(Cc1ccc(F)cc1)C(=O)c1ccccc1S2=O (configuration not stated) | / | / | / | 8.6
CC(=O)c1ccc(-c2ccc(C(=O)N3CCN(c4ccc(F)cc4)CC3)o2)cc1 | -11.2% | 11.7µM* | ? | -9.0
C#CCOCCOCCOCCNc1nc(N2CCN(C(=O)[C@H](CCC(=O)O)n3cc(C(N)[C@H](C)CC)nn3)CC2)nc(N2CCN(C(=O)[C@H](Cc3cc4ccccc4[nH]3)n3cc(C(N)[C@H](C)CC)nn3)CC2)n1 (some centres not stated) | -11.0% | -15.7% | / | /
CN(C)CCN1C(=O)c2ccccc2N(C)c2ccccc21 | -17.7% | 3.01µM* | / | /
Fc1ccc(CN2CCN(c3ncnc4scc(-c5ccccc5)c34)CC2)cc1 | ? | 10.4µM* | ? | -73.7*
CCOC(=O)c1c(N)sc2c(NC(C)=O)cccc12 | ? | 28.3% | 17.8µM* | -17.0
